Laboratory results from PubChem BioAssay AID2006 (Sanford-Burnham Center for Chemical Genomics, 2009).
Among all 290,000 compounds or so, about 1,000 (0.34%) were called active. No stated cut-off is given here; in the data, active means inhibition above about 50% (passing the limit was not always enough); inconclusive means no clear call, values can overlap the other calls. The list comes from a sample in which actives are over-represented; it also holds similar structures and randomly drawn compounds.

Biological target: SUMO-conjugating enzyme UBC9 (Homo sapiens) (UniProt P63279)
Assay: inhibitors of in vitro SUMOylation cascade, primary screen, biochemical, HTRF, uHTS (AID 2006)
Conditions: HTRF SUMOylation assay, SAE1/SAE2 + UBC9, in vitro, at 35 µM, stronger effect = higher value

SUMO-conjugating enzyme UBC9 (Homo sapiens), sequence (P63279 whole entry, looked up): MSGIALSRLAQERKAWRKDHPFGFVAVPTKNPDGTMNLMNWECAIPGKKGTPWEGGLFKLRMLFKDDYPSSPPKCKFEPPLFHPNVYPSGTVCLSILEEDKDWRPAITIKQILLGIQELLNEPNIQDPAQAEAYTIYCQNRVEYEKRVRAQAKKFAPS

## CC(=O)N1CCN(CC(=O)Nc2ccc(C)c(F)c2)CC1
  inhibition: 6% (inactive)

## COc1cc(C(=O)Nn2c(CC(C)C)nc3ccccc3c2=O)cc(OC)c1OC
  inhibition: 7.6% (inactive)

## COc1ccc(CNC(=O)c2ccc(Br)s2)cc1OC
  inhibition: 0.1% (inactive)

## CCOC(=O)c1c(-c2ccccc2)oc2cc(Br)c(O)c(C=O)c12
  inhibition: -19% (inactive)

## CN1C(=O)/C(=C/c2ccco2)SC1=Nc1cccc(C(=O)O)c1
  inhibition: 52.8% (active)

## CC(C)(C)c1ccc(NC(=O)NCc2ccco2)cc1
  inhibition: -11.5% (inactive)

## O=c1c(-c2ccccc2)coc2cc(O)ccc12
  inhibition: 20.1% (inactive)

## O=C(O)c1ccc(Cn2c(=S)[nH]c3cc(Cl)ccc3c2=O)cc1
  inhibition: 1.5% (inactive)

## CCOCc1nnc(NC(=O)CCS(=O)(=O)Cc2ccccc2)s1
  inhibition: 0.9% (inactive)

## CC(=O)Oc1ccc2c(C)c(CC(C)O)c(=O)oc2c1 (stereo not given)
  inhibition: 52.6% (active)
Average of repeat tests
  inhibition: 46.3%

## FC(F)(F)Oc1ccc(-c2cn3cccnc3n2)cc1
  inhibition: 24.2% (inactive)

## COc1ccc2c(C)c(CCC(=O)NC3CC3)c(=O)oc2c1C
  inhibition: 15.9% (inactive)

## CCc1ccc(C(=O)NC(=S)Nc2ccccc2N2CCOCC2)cc1
  inhibition: -0.7% (inactive)

## CC(C)[C@H](NC(=O)OCc1ccccc1)C(=O)OCc1ccccc1
  inhibition: -16.4% (inactive)

## O=C(NCCCn1ccnc1)C1CCCN(S(=O)(=O)c2cc(Cl)ccc2Cl)C1 (stereo not given)
  inhibition: -5.4% (inactive)

## O=c1[nH]c2c(c(=O)n1Cc1ccccc1)CCC2
  inhibition: 14.7% (inactive)

## Cc1cc2nc3c(=O)n(Cc4ccccc4)c(=O)[nH]c3nc2cc1N
  inhibition: 51.4% (active)

## Cc1ccc2nc(-c3ccncc3)cc(C(=O)Nc3ccncc3)c2c1
  inhibition: -4.4% (inactive)

## CCOc1ccc(N(CC(=O)NCCc2ccc(F)cc2)S(=O)(=O)c2ccccc2)cc1
  inhibition: -1.5% (inactive)

## CCOCc1nnc(NC(=O)CCC2CCCCC2)s1
  inhibition: 10.6% (inactive)

## COC(=O)c1nc2n(n1)C(c1ccc([N+](=O)[O-])cc1)C(C(=O)Nc1ccc(Cl)cc1)=C(C)N2 (stereo not given)
  inhibition: 56.7% (active)
Average of repeat tests
  inhibition: 44.5%

## COc1cc2c(cc1OC)C(C(=O)Nc1cc(C)c(OC)c(C)c1)CC(=O)N2 (stereo not given)
  inhibition: 1.4% (inactive)

## CC1(C(=O)NCCc2c[nH]c3ccccc23)C=CC2(CCCCC2)N1C(=O)c1ccccc1 (stereo not given)
  inhibition: 0.3% (inactive)

## Cc1cc(C)c(S(=O)(=O)c2ccc(F)cc2C)c(=O)[nH]1
  inhibition: 14.5% (inactive)

## O=C(O)c1cccc(S(=O)(=O)Nc2ccc(O)cc2Sc2nc3ccccc3s2)c1
  inhibition: -14.5% (inactive)

## CCCN1CC=C2C(C#N)=C(N)C(C#N)(C#N)C(c3cc(OC)ccc3OC)C2C1 (stereo not given)
  inhibition: 34.3% (inactive)

## Cc1ccc(NC(=O)CN2CCc3ccccc3C2)cc1C
  inhibition: -5.2% (inactive)

## CCCCNC(=O)N(O)C1N(/N=C/c2ccc(N(C)C)cc2)C(=S)SC1(C)C (stereo not given)
  inhibition: 6.7% (inactive)

## CN(C(=O)COC(=O)c1nc(Cl)ccc1Cl)C1CCS(=O)(=O)C1 (stereo not given)
  inhibition: -3.6% (inactive)

## CCOC(=O)c1c(C)[nH]c(C(=O)NCc2ccccc2OC)c1C
  inhibition: 21.6% (inactive)

## O=C(Cc1c(Cl)cccc1Cl)NC1CC1
  inhibition: 11% (inactive)

## COc1ccc(-c2nn(-c3ccccc3)cc2/C=C2/SC(=S)N(CCCC(=O)O)C2=O)c(C)c1
  inhibition: 44.1% (inactive)

## O=C(Nc1ccc2nccnc2c1)c1ccco1
  inhibition: 28.4% (inactive)

## Cc1ccnc(NS(=O)(=O)c2ccc(NC(=O)c3oc4ccc(F)cc4c3C)cc2)n1
  inhibition: 15.4% (inactive)

## Cc1cccc(C(=O)Nc2ccc(Oc3cnccn3)cc2)c1
  inhibition: 10.4% (inactive)

## CCOC(=O)/C(=N\Nc1ccccc1[N+](=O)[O-])c1csc(Nc2ccccc2)n1
  inhibition: 10.4% (inactive)

## Cc1cccc(OCC(O)Cn2c(N3CCCCC3)nc3c2c(=O)[nH]c(=O)n3C)c1 (stereo not given)
  inhibition: 20.6% (inactive)

## CC(C)=CCCC(C)CN1CCC(n2nccc2NC(=O)c2ccccc2)CC1 (stereo not given)
  inhibition: 7% (inactive)

## CC1CCCCC1NC(=O)CO/N=C/c1ccc(OC(F)F)cc1 (stereo not given)
  inhibition: -15.8% (inactive)

## COc1ccc(CN2CCOC2=O)cc1OC
  inhibition: -0.8% (inactive)

## COC(=O)c1cc(OCC(=O)NC2CCCc3ccccc32)cc(C(=O)OC)c1 (stereo not given)
  inhibition: 11.7% (inactive)

## Cc1ccccc1N1CCN(C2CCCN(C(=O)c3cn4c(C)cccc4n3)C2)CC1 (stereo not given)
  inhibition: -1.6% (inactive)

## O=C(Nc1ccccc1Cl)/C(Cl)=C(\Cl)S(=O)c1ccccc1 (stereo not given)
  inhibition: 57% (active)

## CCC(=O)Nc1nnc(S(=O)(=O)N(CC(C)C)c2ccccc2)s1
  inhibition: -0.8% (inactive)

## O=c1oc2ccccc2cc1-c1csc(Nc2ccc(O)cc2)n1
  inhibition: 7.7% (inactive)

## CN1CCN(c2ccc(S(=O)(=O)Nc3ccccc3)cc2[N+](=O)[O-])CC1
  inhibition: 21.3% (inactive)

## CN(C(=O)COC(=O)c1cc(-c2ccco2)nc2ccccc12)C1CCS(=O)(=O)C1 (stereo not given)
  inhibition: 51.3% (active)

## CCCC(=O)Nc1cccc(-c2cn3ccsc3n2)c1
  inhibition: -25.1% (inactive)

## CCOC(=O)c1c(C)[nH]c2c1-c1ccccc1C(=O)C2=O
  inhibition: 86.9% (active)

## CC1=C(C(=O)OC2CCCCC2)C(c2cccnc2)n2ncnc2N1 (stereo not given)
  inhibition: -7.1% (inactive)

## O=c1oc2cc(O)ccc2cc1-c1ccc(F)cc1
  inhibition: 50.3% (active)
Average of repeat tests
  inhibition: 56%

## CCN(CC)CCn1c(N)c(S(=O)(=O)c2ccccc2)c2nc3ccccc3nc21
  inhibition: 11.7% (inactive)

## COc1ccc(C(=O)Nc2ncc3c(n2)-c2ccccc2CC3)cc1
  inhibition: 6% (inactive)

## CCOc1ccc(OCc2ccc(C(=O)N(C)c3ccccc3)o2)cc1
  inhibition: 5% (inactive)

## COc1ccc(-n2nc(C(=O)NCC(=O)N3CCC(C(N)=O)CC3)c3ccccc3c2=O)cc1OC
  inhibition: -4.6% (inactive)

## Cc1ccc(OCc2n[nH]c(=S)n2-c2ccc(C)cc2)cc1
  inhibition: 3.7% (inactive)

## COc1cc(NC(=O)c2cncc(-c3ccc(C#N)cc3)c2)cc(C(=O)Nc2cccc(C(F)(F)F)c2)c1
  inhibition: 71.3% (active)
Average of repeat tests
  inhibition: 53.1%

## COC(=O)CNC(=O)c1cc(-c2ccncc2)nc2ccccc12
  inhibition: 0.8% (inactive)

## O=C(CC1NCCc2ccccc21)Nc1cccc(Cl)c1 (stereo not given)
  inhibition: -5.3% (inactive)

## O=C(NCc1ccccn1)c1ccc2nc(-c3ccco3)c(-c3ccco3)nc2c1
  inhibition: 74.1% (active)

## Cc1c(C)c(C)c(S(=O)(=O)N2CCC3(CC2)OCCO3)c(C)c1C
  inhibition: 0.4% (inactive)

## Oc1ccc(CNc2ccccc2O)cc1
  inhibition: 2.9% (inactive)

## Cc1cc(OC(C)C(=O)NC2CC(C)(C)NC(C)(C)C2)c2c(C)cc(=O)oc2c1 (stereo not given)
  inhibition: 33.5% (inactive)

## CN(C)S(=O)(=O)c1cccc(-c2nn(-c3ccccc3)cc2/C=C2\SC(=S)N(CC(=O)O)C2=O)c1
  inhibition: 37.3% (inactive)

## O=c1onc(-c2c(F)cccc2F)n1-c1ccccc1Cl
  inhibition: -6.5% (inactive)

## CC(O)c1ccc(OCCN(C)c2ccccn2)cc1 (stereo not given)
  inhibition: 20.8% (inactive)

## CCCCN(C)CCCNC(=O)c1cc(-c2cccs2)nc2ccccc12
  inhibition: 20.3% (inactive)

## COc1ccc(CN2CCNC(=O)C2CC(=O)NCc2cn[nH]c2-c2ccccc2)c(F)c1 (stereo not given)
  inhibition: -2.8% (inactive)

## CC1CCCCC1NC(=O)CSc1nnc(-c2ccncc2)n1CCCN(C)C (stereo not given)
  inhibition: 8.9% (inactive)

## Brc1ccccc1C1Nc2cccc3cccc(c23)N1
  inhibition: 69.7% (active)

## COCCN(CCOC)S(=O)(=O)c1ccc(C(=O)Nc2nc3c(s2)CCc2ccccc2-3)cc1
  inhibition: 67% (active)
Average of repeat tests
  inhibition: 53%

## Cc1c(C)c2c(OCC(=O)N[C@@H](C(=O)O)c3ccccc3)cc3c(c2oc1=O)CCC(C)(C)O3
  inhibition: 44% (inactive)

## CCC(=O)Nc1c(S(=O)(=O)c2ccccc2)c2nc3ccccc3nc2n1Cc1ccccc1
  inhibition: 98.2% (active)

## Cc1ccc(C)c(SCc2nc3sc(C(=O)O)c(C)c3c(=O)[nH]2)c1
  inhibition: 9.1% (inactive)

## CCc1c(C)nc(N)n2c(SCC(=O)NC3CCCCC3)nnc12
  inhibition: -11.4% (inactive)

## Cc1ccc(Nc2nc(Cl)c(C=O)s2)cc1
  inhibition: 16.9% (inactive)

## NS(=O)(=O)c1ccc(CNC(=O)c2cccc(Oc3ccccc3)c2)cc1
  inhibition: -2.7% (inactive)

## CC1CCCCN1C(=O)CCS(=O)(=O)Cc1ccccc1 (stereo not given)
  inhibition: 18.6% (inactive)

## O=C(CN1CCC(NC(=O)C2CC2)CC1)Nc1ccccc1[N+](=O)[O-]
  inhibition: 2.3% (inactive)

## CC(C)c1nc(CNC(=O)CC2C(=O)NCCN2Cc2cccc(F)c2F)cs1 (stereo not given)
  inhibition: -7.6% (inactive)

## CC(C)(C)c1ccc(C(=O)NCCn2c(N)c(C#N)c3nc4ccccc4nc32)cc1
  inhibition: 27.7% (inactive)

## COc1ccc2oc(=O)c(C(=O)NCc3ccccn3)cc2c1
  inhibition: 31.2% (inactive)

## COc1ccc(Cc2n[nH]c(=S)n2NC(=O)Nc2ccc(C)cc2)cc1
  inhibition: 68.1% (active)
Average of repeat tests
  inhibition: 49.6%

## O=C(CN1CCN(c2ccc(O)cc2)CC1)Nc1cc(S(=O)(=O)N2CCOCC2)ccc1Cl
  inhibition: 25.4% (inactive)

## O=C(CCCN1C(=O)/C(=C/c2ccco2)SC1=S)Nc1ccccc1
  inhibition: 23.1% (inactive)

## COC(=O)c1cccc(C(=O)N2CCC(CCC(=O)NCc3ccc(F)cc3)CC2)c1
  inhibition: 7.8% (inactive)

## N#Cc1ccc(Oc2ccc(C(F)(F)F)cc2NC(=O)c2ccc(F)cc2)cc1
  inhibition: -26.5% (inactive)

## Clc1ccccc1CSc1nnc(-c2ccco2)c(-c2ccco2)n1
  inhibition: 35.9% (inactive)

## COc1cccc(C(=O)c2cc3ccc(O)cc3oc2=O)c1
  inhibition: 16.5% (inactive)

## Cc1c(-c2cccc(Cl)c2)nc2ccccc2c1C(=O)OCC(=O)N(C)C1CCS(=O)(=O)C1 (stereo not given)
  inhibition: 0.4% (inactive)

## CC(C)c1nnc(NC(=O)CCC(=O)N2CCN(c3cccc(Cl)c3)CC2)s1
  inhibition: 1.4% (inactive)

## O=C(NCc1ccccc1Cl)C1CCCN1S(=O)(=O)c1ccc(F)cc1 (stereo not given)
  inhibition: 9.8% (inactive)

## c1coc(-c2nc3nc4ccccc4n3nc2-c2ccco2)c1
  inhibition: 90.5% (active)

## CCOc1ccc(NC(=O)CN2CCN(CC(=O)Nc3ccc(OC)cc3)CC2)cc1
  inhibition: -4.3% (inactive)
